Nine molecules from PubChem BioAssay (NCI) can be followed below.

About 83,000 compounds went through this panel and 20% of them were active in at least one assay; those are over-represented in the sample as a whole.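 Plates (96-well) were seeded with cells, treated with compound at one concentration, and incubated for 48 hours before percent growth was determined.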 A number with no mark means an inactive call. The source made the active and inactive calls. The calls were made as follows: active = growth percent below 10; inactive = the rest.

Test systems include SR leukemia; RPMI-8226 leukemia; OVCAR-8 ovarian; OVCAR-5 ovarian; OVCAR-4 ovarian; SK-OV-3 ovarian; IGROV1 ovarian; OVCAR-3 ovarian; HS 578T breast; NCI/ADR-RES ovarian; T-47D breast; BT-549 breast; MDA-MB-435 melanoma; SW-620 colon; HCT-116 colon; HCC-2998 colon; KM12 colon; MCF7 breast.
Holding throughout (assay): NCI-60 one-dose screen, 48 h (100 = growth as untreated, 0 = no growth, -100 = all killed)
Details in all cases: 10 µM unless noted

Consider `C=C(C)[C@@H]1CC[C@]2(C(=O)N3CCNCC3)CC[C@]3(C)[C@H](CC[C@@H]4[C@@]5(C)C/C(=C/c6ccncc6)C(=O)C(C)(C)[C@@H]5CC[C@]43C)[C@@H]12`, for which the growth was 106% in the experiment with SR leukemia; 98.2% with RPMI-8226 leukemia; 98.2% in the experiment on OVCAR-8 ovarian; 105% in the experiment with OVCAR-5 ovarian; 98.9% in the experiment with OVCAR-4 ovarian; 107% in the experiment with SK-OV-3 ovarian. The growth was 103% in the experiment on IGROV1 ovarian; 116% with OVCAR-3 ovarian; 98.4% in the experiment on HS 578T breast; 109% in the experiment on NCI/ADR-RES ovarian; 102% in the experiment on T-47D breast; 105% in the experiment with BT-549 breast. Further, the growth in the experiment with MDA-MB-435 melanoma is 105%; in the experiment with SW-620 colon it was 109%; in the experiment on HCT-116 colon, 102%; in the experiment on HCC-2998 colon it was 109%; in the experiment on KM12 colon, 109%.
For `COc1ccc(C2C(C#N)=C(N)Oc3c2ccc2ccccc32)cc1` (stereo not drawn), the growth in the experiment on SR leukemia was 37.4%; in the experiment on RPMI-8226 leukemia, 44.3%; in the experiment with OVCAR-8 ovarian, 56.5%; in the experiment on OVCAR-5 ovarian, 73.3%; with OVCAR-4 ovarian it was 62.3%; in the experiment on SK-OV-3 ovarian, 57.8%. Also, the growth was 41% in the experiment on IGROV1 ovarian; 15.4% with OVCAR-3 ovarian; 47.1% with HS 578T breast; 5.02% (active) in the experiment on NCI/ADR-RES ovarian; 31% in the experiment on T-47D breast; 61% in the experiment on BT-549 breast. Also, the growth in the experiment on MDA-MB-435 melanoma is -49.8% (active); with SW-620 colon it was 19%; in the experiment with MCF7 breast, 13.2%; in the experiment with HCC-2998 colon, 74.4%; in the experiment on KM12 colon, 29%.
With `COC1=C(OC)C(=O)C(CCCCCCCCCC[P+](c2ccccc2)(c2ccccc2)c2ccccc2)=C(C)C1=O`, the growth in the experiment with SR leukemia is -27% (active); in the experiment with RPMI-8226 leukemia, -62.5% (active); in the experiment on OVCAR-8 ovarian it was -48.3% (active); in the experiment with OVCAR-5 ovarian, 3.19% (active); in the experiment on OVCAR-4 ovarian, 2.19% (active); in the experiment with SK-OV-3 ovarian, -40% (active). The growth in the experiment on IGROV1 ovarian was -31.6% (active); in the experiment with OVCAR-3 ovarian, -34.2% (active); in the experiment on HS 578T breast, -58.9% (active); in the experiment on NCI/ADR-RES ovarian, 60.7%; in the experiment on T-47D breast it was -59% (active); in the experiment on BT-549 breast, -78.9% (active). Also, the growth with MDA-MB-435 melanoma is -82.6% (active); in the experiment with SW-620 colon it was -13.2% (active); in the experiment with HCT-116 colon, 6.18% (active); in the experiment on HCC-2998 colon it was -18.3% (active); with KM12 colon, -37.5% (active).
Consider `CCCCCCCCCCCCCCCCCCNC(=O)[C@H]1CSC(c2ccc(OC)cc2O)N1` (stereo partly drawn), for which the growth in the experiment with SR leukemia is 9.44% (active); with RPMI-8226 leukemia it was 73.4%; in the experiment with OVCAR-8 ovarian it was 12%; with OVCAR-5 ovarian, 56%; in the experiment with OVCAR-4 ovarian, 84.6%; with SK-OV-3 ovarian it was 96.4%. In addition, the growth in the experiment with IGROV1 ovarian is 60.1%; in the experiment on OVCAR-3 ovarian, 80.3%; in the experiment with HS 578T breast, 55%; in the experiment on NCI/ADR-RES ovarian, 70.8%; in the experiment on T-47D breast it was 60%; with BT-549 breast, 27.4%. The growth is 25.4% with MDA-MB-435 melanoma; 67.3% in the experiment on SW-620 colon; 39.3% with HCT-116 colon; 76.7% in the experiment on HCC-2998 colon; 27% in the experiment on KM12 colon.
For the molecule `Cc1cc(N/N=C/c2nc(-c3ccc(Br)cc3)oc2C)c2cc(Cl)ccc2n1`, the growth in the experiment with SR leukemia was 5.46% (active); in the experiment with RPMI-8226 leukemia, -9.52% (active); in the experiment with OVCAR-8 ovarian, 41.4%; with OVCAR-5 ovarian, 102%; with OVCAR-4 ovarian, -74.2% (active); in the experiment with SK-OV-3 ovarian, 104%. In addition, the growth was 92.6% with IGROV1 ovarian; 45.2% with OVCAR-3 ovarian; 106% in the experiment with HS 578T breast; 69.2% in the experiment with NCI/ADR-RES ovarian; 95.8% in the experiment on T-47D breast; 98.1% in the experiment with BT-549 breast. Also, the growth with MDA-MB-435 melanoma is 16.8%; in the experiment with SW-620 colon it was -8.11% (active); in the experiment on HCT-116 colon it was -16.5% (active); in the experiment on HCC-2998 colon it was 96.1%; in the experiment on KM12 colon, 84%.
As for `COc1ccc(/C=C\c2cc(OC)c(OC)c(OC)c2)cc1OC(=O)c1cccc(Cn2cc(CCOC(=O)c3cccc(Cn4nnc5c4C(=O)c4ccccc4C5=O)c3)nn2)c1`, the growth is 12.5% in the experiment with SR leukemia; 12.4% in the experiment on RPMI-8226 leukemia; 16% in the experiment on OVCAR-8 ovarian; 28.8% in the experiment with OVCAR-5 ovarian; 31.6% in the experiment with OVCAR-4 ovarian; 41.7% in the experiment on SK-OV-3 ovarian. For the same molecule, the growth in the experiment with IGROV1 ovarian is 16.1%; in the experiment with OVCAR-3 ovarian, -10.1% (active); in the experiment on HS 578T breast it was 5.15% (active); with NCI/ADR-RES ovarian, 11.5%; in the experiment with T-47D breast it was 67.6%; in the experiment with BT-549 breast, 27%. For the same molecule, the growth in the experiment with MDA-MB-435 melanoma is -36.3% (active); in the experiment with SW-620 colon, 27.8%; in the experiment on HCT-116 colon, 6.52% (active); in the experiment with HCC-2998 colon it was 17.6%; with KM12 colon, 9.04% (active).
For the molecule `CCOC(=O)c1c(/N=C2\SC(=O)/C(=C\C(=O)OC)N2NC)sc2c1CCN(C(=O)OCC)C2`, the growth with SR leukemia was 103%; in the experiment with RPMI-8226 leukemia, 95.3%; with OVCAR-8 ovarian, 103%; with OVCAR-5 ovarian it was 102%; with OVCAR-4 ovarian, 99.1%; in the experiment with SK-OV-3 ovarian, 109%. For the same molecule, the growth with IGROV1 ovarian is 102%; in the experiment on OVCAR-3 ovarian, 106%; in the experiment with HS 578T breast it was 103%; with NCI/ADR-RES ovarian, 103%; with T-47D breast, 93.4%; in the experiment on BT-549 breast, 91.7%. Also, the growth is 101% in the experiment with MDA-MB-435 melanoma; 105% with SW-620 colon; 95% in the experiment on HCT-116 colon; 92.5% with HCC-2998 colon; 99.1% with KM12 colon.
In the case of `CCNc1nc(S(=O)(=O)CC)nc2ccccc12`, the growth with SR leukemia was 84.5%; in the experiment with RPMI-8226 leukemia, 87.5%; with OVCAR-8 ovarian it was 99.8%; with OVCAR-5 ovarian, 104%; in the experiment on OVCAR-4 ovarian, 99.7%; in the experiment with SK-OV-3 ovarian, 96.6%. Besides, the growth in the experiment with IGROV1 ovarian was 104%; in the experiment on OVCAR-3 ovarian, 98%; in the experiment on HS 578T breast it was 93.6%; in the experiment with NCI/ADR-RES ovarian it was 111%; in the experiment on T-47D breast, 92.4%; in the experiment with BT-549 breast, 91.2%. Also, the growth in the experiment with MDA-MB-435 melanoma was 81.9%; with SW-620 colon, 106%; in the experiment with HCT-116 colon, 91.7%; in the experiment with HCC-2998 colon it was 115%; in the experiment with KM12 colon, 94.9%.
In the case of `CC1(C)C(=O)/C(=C\c2ccc(C(F)(F)F)cc2)C[C@]2(C)[C@H]3CC[C@@H]4[C@H]5[C@H](C(=O)/C=C/c6ccc(C(F)(F)F)cc6)CC[C@]5(CO)CC[C@@]4(C)[C@]3(C)CC[C@@H]12`, the growth with SR leukemia was 82.2%; with RPMI-8226 leukemia, 88.6%; with OVCAR-8 ovarian it was 79.6%; with OVCAR-5 ovarian it was 107%; in the experiment with OVCAR-4 ovarian, 96.6%; in the experiment on SK-OV-3 ovarian it was 110%. The growth in the experiment on IGROV1 ovarian is 92.4%; with OVCAR-3 ovarian it was 97%; with HS 578T breast, 95.8%; with NCI/ADR-RES ovarian, 99.1%; in the experiment on T-47D breast, 76%; with BT-549 breast, 95.8%. Besides, the growth in the experiment on MDA-MB-435 melanoma was 101%; in the experiment on SW-620 colon, 98.3%; with HCT-116 colon, 82.6%; in the experiment on HCC-2998 colon it was 101%; with KM12 colon, 99.2%.
